Data reported in PubChem BioAssay AID618 (Sanford-Burnham Center for Chemical Genomics, 2007).
Among all 87,000 compounds or so, about 540 (0.62%) were called active. This is one part of a sample in which actives are shown more often than they occur. The rule behind the calls is not given here. Potency and affinity values are given separately.

assay: MT1-MMP gene expression reporter suppression – cell-based, luciferase reporter, luminescence (AID 618); conditions: MT1-MMP promoter luciferase reporter cells;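 note: actives suppress MT1-MMP promoter-driven transcription so potencies describe inhibitors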

outcome, active:
CC(C)Oc1ccccc1C1CC(=O)Nc2cc3c(cc21)OCO3 (stereo not given), C/C=C/COC(=O)c1[nH]c2c(c1C)C(=O)CC(c1ccco1)C2 (stereo not given), COc1ccc(NS(=O)(=O)c2cc(OC)ccc2NC(=O)c2cc(C)oc2C)cc1, Cc1ccc2c(c1)c(=O)c1c3n2CCN(C(=O)CCl)C3CC1 (stereo not given), COc1ccc(/C=N\n2nnc3ccccc32)cc1, COc1ccc(-c2cc3nc4n(c(=O)c3s2)CCC4)cc1, O=C(CSc1nnc(COc2ccc(Cl)cc2)o1)N1c2ccccc2CCc2ccccc21, CCCOC(=O)c1[nH]c2c(c1C)C(=O)CC(c1cccs1)C2 (stereo not given), Cc1ccc2nc(SCC(=O)Nc3cc(C(F)(F)F)ccc3N3CCOCC3)[nH]c2c1, O=C(c1ccc(F)cc1)C(CN1CCOCC1)c1ccccc1 (stereo not given), COc1cc(C)c(C(C)C)cc1S(=O)(=O)n1cnc(C)c1, Cn1c(=NC(=O)CCl)sc2ccccc21

outcome, inactive:
CCOc1ccc(-c2cc(CCCC(=O)NCCc3ccc(OC)c(OC)c3OC)no2)cc1, CC1(C)CC(=O)C2=C(C1)N(CCN1CCOCC1)C1=C(C(=O)CC(C)(C)C1)C2c1cccc(F)c1, C=CCNc1sc(C(=O)c2ccc(Br)s2)c(N)c1C#N, COc1ccc(C2C(C#N)=C(N)N3C(=C2C#N)Sc2ccccc23)cc1 (stereo not given), Cc1cc(N2CCCCC2)n2ncc(-c3ccccc3)c2n1, CSCC[C@H](NC(=O)CCn1nnc2ccccc2c1=O)C(=O)O, Cc1noc(C)c1CSc1nc2ccccc2c(=O)n1-c1ccccc1, CCOC(=O)c1[nH]c(C)c(C(=O)Nc2ccc(C)cc2C)c1C, O=C(Nc1cnccn1)c1cccc(C(F)(F)F)c1, O=C(O)c1ccc(COc2ccccc2Cl)cc1, CCOc1ccccc1N1CC(C(=O)N2CCc3ccccc3C2)CC1=O (stereo not given), CC1CN(Cc2nc3c(c(=O)[nH]c(=O)n3C)n2CC(N)=O)CC(C)O1 (stereo not given), CN(CC(=O)N1CC(=O)N(CCc2ccccc2)C(=O)C1)S(=O)(=O)c1cccc2nsnc12, Cc1cc2nc(-c3cccc(NC(=O)c4ccc(Br)o4)c3C)oc2cc1C, CCOC(=O)CS(=O)(=O)c1nc(-c2ccccc2)cc(C(F)(F)F)n1, O=C(Cc1ccccc1)Nc1ccc(NC(=O)c2ccco2)nc1, O=C1/C(=C\c2ccc3ccccc3c2)CCCc2ccccc21, O=C(Nc1ccccc1C(=O)OCn1nnc2ccccc2c1=O)c1ccco1, CCCCC(CC)CNC(=O)C1CCCN(S(=O)(=O)c2cnc[nH]2)C1 (stereo not given), O=C(O)CCc1nn2cnc3sc4c(c3c2nc1=O)CCCC4, COc1ccc(-c2n[nH]c(C)c2-c2cc(OC)ccc2O)cc1, Cc1nc(-c2cccc(NC(=O)c3cccs3)c2)cs1, Brc1ccc(OCc2nc(-c3ccccn3)n[nH]2)cc1, COCCNC(=O)C(c1cccs1)N(CCc1ccccc1)C(=O)Cn1nnc2ccccc21 (stereo not given), COC(=O)c1ccc(S(=O)(=O)c2ccccc2)c(N)c1, CCOc1ccccc1N(C(=O)CNS(=O)(=O)c1ccccc1)C(CC)C(=O)NCc1ccco1 (stereo not given), Cc1nnc(NC(=O)C2COc3ccccc3O2)s1 (stereo not given), C=CC(O)(C#CCN(CC)CC)c1ccccc1 (stereo not given), CCOC(=O)CCSc1nc(C)c2cc(C)c(C)cc2n1, CCOC(CNC(=O)c1cccn2c(=O)c3cc(Cl)ccc3nc12)OCC, COc1ccc(CCNC(=O)CSc2nnc(-c3ccc(F)cc3)o2)cc1OC, COC(=O)c1ccc(CSc2nnc(SCc3ccc(C(=O)OC)o3)s2)o1, O=C1c2ccccc2S(=O)(=O)N1Cc1cc(=O)n2ccsc2n1, Cc1ccc(SCc2nc(-c3ccccn3)no2)cc1, CCN(Cc1ccccc1)C(c1cc2cc(C)ccc2[nH]c1=O)c1nnnn1CCOC (stereo not given), Cc1nnc(SCC(=O)Nc2sc3c(c2C#N)CCCC3)[nH]c1=O, COc1ccc(-c2nnc3n2N=C(c2ccccc2)CS3)cc1OC, CCN(CC)C(=O)C1CCCN(Cc2cccc(F)c2)C1 (stereo not given), O=C(COc1ccc(Br)cc1CO)Nc1ccccc1F, O=C(c1ccc2snnc2c1)N1CCOCC1, O=C(O)c1ccc(C(=O)Nc2cccc(NC(=O)C3CCCO3)c2)cc1 (stereo not given), COc1ccc(C)c(S(=O)(=O)Nc2ccc(OCC(=O)O)cc2)c1, COc1cccc2cc(C(C)=O)c(=O)oc12, O=C(CNS(=O)(=O)c1ccccc1)NCc1ccccn1, CCOC(=O)CNC(=O)CSc1ncnc2c1cnn2-c1ccccc1, COc1ccc(-c2nnc(SCC(=O)N3c4ccccc4Sc4ccccc43)o2)cc1, CN1CCN(CCCN2c3ccccc3Sc3ccc(C(F)(F)F)cc32)CC1, COc1ccc2nc(-c3cccc(N)c3)[nH]c2c1, COc1ccc(C2=Nc3cc(C)ccc3OC2)cc1, COc1ccc(C(=O)Nn2c(SCC(=O)c3ccc(Cl)cc3)nc3ccccc3c2=O)cc1, COC(=O)c1ccc(OC(=O)c2ccc(OCc3c(C)noc3C)c(OC)c2)cc1, Cc1ccc(Nc2nc(N3CCOCC3)c3ccccc3n2)cc1, O=C(CC(=O)Nc1ccccn1)Nc1ccccn1, CCOC(=O)C(C(=O)OCC)=C1OC(=O)c2ccccc21, Cc1onc(-c2c(F)cccc2Cl)c1C(=O)NCCCN1CCOCC1, CCOCCCNC(=O)c1ccc(OC)cc1, CCOC(=O)C1CCN(C(=O)CN(c2cccc(C(F)(F)F)c2)S(C)(=O)=O)CC1, COCCNC(=O)C(c1cccs1)N(Cc1cccs1)C(=O)Cn1nnc2ccccc21 (stereo not given), CN(C(=O)c1ccco1)c1nc(CC(=O)Nc2ccccc2)cs1, CCOc1ccc(-c2nnc(NC3=NCCCCC3)o2)cc1, COc1ccccc1-c1nnc(SCC(=O)O)n1C, Cc1cccc(N=C2NN=C(c3ccc4c(c3)OCCO4)CS2)c1, CCC(SCC(=O)OC)C(=O)Nc1nnc(C(C)C)s1 (stereo not given), O=C(CN1CCN(c2ccccc2)CC1)Nc1ccccc1C(F)(F)F, Cc1ccc2nc(C3CCN(C(=O)NCc4ccccc4)CC3)[nH]c2c1, Cc1cc(C)n2nc(S(=O)(=O)NC3CCCCC3)nc2n1, c1ccc2sc(-c3ccc4c(c3)OCO4)nc2c1, C/C(=N/NC(=O)c1cc(C(C)C)[nH]n1)c1cccs1, CCc1nnc(NC(=O)CSc2nccn2-c2cccc(C)c2C)s1, C[C@@H](NC(=O)c1coc(=O)c(Br)c1)c1ccccc1, COc1ccc(/C(C)=N\n2cnnc2)cc1, CCCCCSc1nc2c(cnn2-c2ccccc2)c(=O)[nH]1, CN(C)C(=O)N1CCC(C(=O)NCc2ccc(F)cc2Cl)CC1, Cc1ccc2c(c1)c1c3n2CCN(C(=O)CN2CCN(C)CC2)C3CCC1 (stereo not given), COc1ccc(OCCSc2ncn[nH]2)cc1, COC(=O)N1[C@H](C)C=C[C@]1(Cc1ccccc1)C(=O)OC, CCC(=O)c1ccccc1OCCCn1cncn1, COc1ccc(OC)c2sc(NC(=O)c3ccc(Br)s3)nc12, CCn1c(SCC(=O)NCC(=O)Nc2ccc(F)cc2)nnc1-c1cccs1, Cc1ccc(C(=O)NNS(=O)(=O)c2ccccc2[N+](=O)[O-])cc1, CCN(CC)CCOC(=O)c1cccc(Cl)c1, COCCNC(=O)CN1c2ccccc2CC1C (stereo not given), Cc1cccc(NCc2ccccc2O)n1, O=C(COC(=O)c1cccs1)c1ccccc1, CCC1(N(C(C)=O)c2ccc(OC)cc2)C(=O)c2ccccc2C1=O, CN(C)CCNS(=O)(=O)c1ccc(Cl)cc1, COc1cccc(C(=O)/C=C/Nc2cc(C)ccc2O)c1, COC(=O)c1ccc(OC(=O)c2ccco2)cc1, O=C(NNC(=O)c1ccc(SCC2CCCO2)c([N+](=O)[O-])c1)c1ccc(F)cc1 (stereo not given), Cc1c(C(=O)OCCOC(C)C)[nH]c2c1C(=O)CC(C)(C)C2, CC(=O)N(C(C)=O)C1=C(C#N)C2(CCCCC2)Cc2ccccc21, CCOC(=O)CON1C(=O)c2ccccc2C1=O, Cc1cc2oc(=O)cc(CN3CCC(C)CC3)c2cc1Cl, COc1ccc(OC(C)C(=O)N2CC(C)OC(C)C2)cc1 (stereo not given), O=S(=O)(NCCOCC(F)(F)C(F)F)c1ccc2oc3ccccc3c2c1, CC(C)C(=O)Nc1ccc2oc(-c3cc(F)c(F)cc3Cl)nc2c1, CC(=O)N(/N=C1\Sc2ccccc2C1=O)c1cccc(C)c1, COc1ccc(CCN(C(=O)c2ccccc2)C2=CC3CCC(C2)N3C)cc1OC (stereo not given), Cc1cccnc1NC(=O)C1CCN(S(=O)(=O)c2cccs2)CC1, O=C(Nc1ccc(NC(=O)C2CC2)nc1)c1ccco1, COc1ccc(/C=N/n2cnnc2SCc2ccccc2)cc1, O=C(c1nc2nc(-c3ccccc3)cc(C(F)(F)F)n2n1)N1CCOCC1, O=C(c1cccn2c(=O)c3cc(Br)ccc3nc12)N1CCN(c2ccccn2)CC1, N#Cc1nc(-c2ccc(OCc3ccc(Cl)cc3)cc2)oc1N1CCC(C(N)=O)CC1, CC(=O)Nc1nnc(Cc2ccccc2)s1, Cc1cc(C)n(-c2ccc3cccc(NS(C)(=O)=O)c3n2)n1, COc1cc(-c2nc(-c3ccccn3)no2)cc(OC)c1OC, Cc1ccccc1-c1nc2cc(N)ccc2o1, Cc1ccccc1-n1nc(C(=O)c2cccs2)cc(-c2nc3ccccc3[nH]2)c1=N, Cc1ccc(C(C)C)c(OCCN)c1, CCOC(=O)/C(=C/Nc1ccccc1)[N+](=O)[O-], CCC(CO)Nc1ncnc2c1cnn2-c1ccc(OC)cc1 (stereo not given), O=C(O)C1CCN(S(=O)(=O)c2ccc(Oc3ccccc3)cc2)CC1
